Measurements as given in PubChem BioAssay (NCATS).
Results filed as inconclusive are left out. Where a call stands in place of a potency, no number is given. Activity calls are given as the source filed them. The call rests on the fitted dose curve; in most records, active means well fitted curve in the direction sought with a large enough effect; inconclusive means small, poorly fitted or top-dose-only effect, or another doubt; inactive means no such curve, though single readings can be large; an effect the other way counts as inactive or inconclusive.

Columns and labels:
[1] = system: Zika virus NS2B-NS3 protease (unlinked complex); experiment: Primary screen GU Rhodamine qHTS for Zika virus inhibitors: Unlinked NS2B-NS3 protease assay (AID 1347159); further: nearly all actives have a fitted effect of over 60% in size; further: potency means the concentration at half of the fitted maximal effect
How it was run: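 Percent inhibition came from the 15-min rise in Rhodamine110 fluorescence (1.5 microM substrate, ~15% conversion), normalized to no-inhibitor and no-enzyme wells and Hill-fitted. Unlinked protease, 25 nM, pH 8.0 Tris buffer; compounds up to 114 microM, 15-min preincubation.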

[2] = biological target: Calcium and integrin-binding protein 1 (Homo sapiens) (UniProt Q99828); experiment: Primary qHTS for Identification of Calcium Integrin Binding Protein 1 (CIB1) Competitor (AID 1508620);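 further: GST tagged CIB1 binding a fluorescein labelled alphaIIb integrin peptide tracer; top concentration of the series differs between compounds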
Sequence of Calcium and integrin-binding protein 1 (Homo sapiens) (Q99828 whole entry, looked up): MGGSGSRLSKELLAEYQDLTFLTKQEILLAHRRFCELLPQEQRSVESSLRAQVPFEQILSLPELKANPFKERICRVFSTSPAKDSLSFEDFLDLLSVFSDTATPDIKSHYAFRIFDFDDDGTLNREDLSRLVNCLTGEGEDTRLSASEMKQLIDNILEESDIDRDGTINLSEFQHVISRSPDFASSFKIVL
How it was run: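 Fluorescence polarization competition: GST-tagged CIB1 (1 uM final) preincubated with compound 15 min at room temperature, then FITC-labelled alphaIIb peptide (100 nM final) added. After 15 min at room temperature, polarization read at Ex 480/Em 540.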

[3] = Primary qHTS for inhibitors of nuclear receptor binding SET domain protein 2 (NSD2) in an isogenic RCH-ACV NSD2 p.E1099K mutant (9B) (AID 1645876); further: nearly all actives have a fitted effect of over 70% in size; further: potency means the concentration at half of the fitted maximal effect
[4] = Primary qHTS for inhibitors of nuclear receptor binding SET domain protein 2 (NSD2) in an RCH-ACV wild type WT cells (2C) (AID 1645877); further: nearly all actives have a fitted effect of over 70% in size; further: potency means the concentration at half of the fitted maximal effect
[5] = biological target: Glutathione peroxidase 1 (Homo sapiens) (UniProt P07203); experiment: Primary qHTS Assay for Inhibitors of Recombinant Selenoprotein Glutathione Peroxidase 1 (GPX1) (AID 1845191); further: nearly all actives have a fitted effect of over 65% in size; further: potency means the concentration at half of the fitted maximal effect
Sequence of Glutathione peroxidase 1 (Homo sapiens) (P07203 whole entry, looked up): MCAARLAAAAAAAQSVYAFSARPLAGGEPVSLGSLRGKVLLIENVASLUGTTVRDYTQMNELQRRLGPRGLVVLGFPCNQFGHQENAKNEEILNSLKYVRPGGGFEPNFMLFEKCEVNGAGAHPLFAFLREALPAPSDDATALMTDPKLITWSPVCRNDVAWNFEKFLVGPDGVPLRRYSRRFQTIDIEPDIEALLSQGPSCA
How it was run: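 GR-coupled readout: NADPH consumption tracked by fluorescence, ex 340/em 450 nm, at t=0 and after 15 min at RT. Final mix 10 nM GPX1, 1 mM GSH, 0.5 mM CHP, 0.5 mM NADPH, 100 nM GR, 0.01% BSA, following 30 min enzyme–compound preincubation.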

[6] = biological target: Phospholipid hydroperoxide glutathione peroxidase GPX4 (Homo sapiens) (UniProt P36969); experiment: Primary qHTS Assay for Inhibitors of Recombinant Selenoprotein Glutathione Peroxidase 4 (GPX4) (AID 1845192); settings: outcome: dose series up to 50 µM unless noted; further: nearly all actives have a fitted effect of over 65% in size; further: potency means the concentration at half of the fitted maximal effect
Sequence of Phospholipid hydroperoxide glutathione peroxidase GPX4 (Homo sapiens) (P36969 whole entry, looked up): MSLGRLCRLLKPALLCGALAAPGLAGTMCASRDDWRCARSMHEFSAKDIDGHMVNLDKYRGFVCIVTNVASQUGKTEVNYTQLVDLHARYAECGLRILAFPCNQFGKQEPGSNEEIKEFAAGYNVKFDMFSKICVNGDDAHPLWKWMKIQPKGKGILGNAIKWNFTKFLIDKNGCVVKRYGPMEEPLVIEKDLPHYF
How it was run: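 Steps: GPX4 plus compound, 30 min RT; add GR/GSH/NADPH master mix; start with cumene hydroperoxide; read 340/450 nm fluorescence at 0 and 15 min. Finals were 200 nM GPX4, 1 mM GSH, 0.5 mM CHP, 0.5 mM NADPH, 100 nM GR.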

[7] = system: Nanoluciferase (engineered Oplophorus gracilirostris luciferase); experiment: Primary Nanoluciferase (NLuc) qHTS assay for identification of artifact compounds. (AID 1845222);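 further: NLuc secreted into diluted conditioned medium of S16 cells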
How it was run: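 S16 cell supernatant NLuc, 1:55; cpds qHTS; 15 min RT dark; Nano-Glo substrate 1:100, 5 min; luminescence; Hill fit of % inhibition.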

[8] = system: C33A; experiment: Primary qHTS to identify gynecologic anti-cancer compounds using libraries of approved drugs and bioactive compounds (AID 1345084); settings: Gynecologic cancer cell panel viability, ATPlite luminescence, 48 h; series mostly up to 57.5 µM; further: nearly all actives have a fitted effect of over 55% in size
How it was run: (§1)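 Five-concentration response, 48 h; readout is ATP-driven luciferase luminescence.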

[9] = system: CASKI; experiment: as above; settings: Gynecologic cancer cell panel viability, ATPlite luminescence, 48 h; series mostly up to 57.5 µM
How it was run: as §1

[10] = system: Es-2; experiment: as above; settings: Gynecologic cancer cell panel viability, ATPlite luminescence, 48 h; series mostly up to 57.5 µM
How it was run: as §1

[11] = system: HeLa; experiment: as above; settings: Gynecologic cancer cell panel viability, ATPlite luminescence, 48 h; series mostly up to 57.5 µM
How it was run: as §1

[12] = system: Hek293T; experiment: as above; settings: Gynecologic cancer cell panel viability, ATPlite luminescence, 48 h, control line for the selectivity index; series mostly up to 57.5 µM
How it was run: as §1

[13] = system: JEG-3; experiment: as above; settings: Gynecologic cancer cell panel viability, ATPlite luminescence, 48 h; series mostly up to 57.5 µM
How it was run: as §1

[14] = system: OV90; experiment: as above; settings: Gynecologic cancer cell panel viability, ATPlite luminescence, 48 h; series mostly up to 57.5 µM
How it was run: as §1

[15] = system: Tov-21-G; experiment: as above; settings: Gynecologic cancer cell panel viability, ATPlite luminescence, 48 h; series mostly up to 57.5 µM
How it was run: as §1

[16] = system: Tov112D; experiment: as above; settings: Gynecologic cancer cell panel viability, ATPlite luminescence, 48 h; series mostly up to 57.5 µM
How it was run: as §1

[17] = P-glycoprotein substrates identified in KB-8-5-11 adenocarcinoma cell line, qHTS therapeutic library screen (AID 1346987); further: potency means the concentration at half of the fitted maximal effect; nearly all actives have a fitted effect of over 65% in size
How it was run: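 Human cervical adenocarcinoma KB-8-5-11 cells, selected in colchicine to over-express P-gp and assayed without it, were exposed for 72 h to titrated compounds. An ATP-based luminescent viability signal gave AC50.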

[18] = system: Zika virus NS2B-NS3 protease (linked construct); experiment: Primary screen NINDS Rhodamine qHTS for Zika virus inhibitors (AID 1347160); further: nearly all actives have a fitted effect of over 55% in size; further: potency means the concentration at half of the fitted maximal effect
How it was run: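 Rhodamine110-peptide cleavage (1.5 µM substrate) by 25 nM linked NS2B-NS3 enzyme at pH 8.0 (Tris, Tween 20), after 15 min RT preincubation with compounds; 15-min fluorescence change normalized to controls and Hill-fitted.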

[19] = biological target: Luciferin 4-monooxygenase (Photinus pyralis) (UniProt P08659); experiment: Primary firefly luciferase (FLuc) qHTS assay for identification of artifact compounds. (AID 1845220); further: nearly all actives have a fitted effect of over 60% in size; further: potency means the concentration at half of the fitted maximal effect
How it was run: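 Enzymatic FLuc inhibition assay: compounds pre-exposed to luciferin/ATP (10 uM each) for 15 min, then purified P. pyralis enzyme at 10 nM added. Read-out: luminescence at 5 min.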

For `CC(C)c1ccc(NC(=O)C(c2ccccc2)N(C)C(=O)Cc2c[nH]c3ccccc23)cc1` (stereo unspecified), the Potency [1] was 79.4 µM (active), the outcome [2] was “inactive” and the Potency [3] was 20.5 µM (active). For the same molecule, the Potency [4] was 20.5 µM (active), the Potency [5] was “inactive” and the Potency [6] was “inactive”. The Potency [7] was “inactive”, the Potency [8] was “inactive” and the Potency [9] was “inactive”. For the same molecule, the Potency [10] was “inactive”, the Potency [11] was “inactive” and the Potency [12] was “inactive”. For the same molecule, the Potency [13] was “inactive”, the Potency [14] was “inactive” and the Potency [15] was “inactive”. For the same molecule, the Potency [16] was “inactive”.
With `c1ccc(-c2cnc(Nc3ccc(OCCN4CCCC4)cc3)s2)cc1` the Potency [17] was 16.4 µM (active), the Potency [1] was “inactive” and the Potency [18] was “inactive”. For the same molecule, the outcome [2] was “inactive”, the Potency [3] was 9.16 µM (active) and the Potency [4] was 9.16 µM (active). The Potency [5] was “inactive”, the Potency [6] was “inactive” and the Potency [19] was 23.9 µM (active). For the same molecule, the Potency [7] was “inactive”, the Potency [8] was “inactive” and the Potency [9] was “inactive”. The Potency [10] was “inactive”, the Potency [11] was “inactive” and the Potency [12] was “inactive”. For the same molecule, the Potency [13] was “inactive” and the Potency [16] was “inactive”.
For `CC1(C)SC2C(NC(=O)[C@H](NC(=O)N3CCNC3=O)c3ccccc3)C(=O)N2C1C(=O)O` (stereo partly specified), the Potency [1] was “inactive”, the outcome [2] was “inactive” and the Potency [3] was “inactive”. For the same molecule, the Potency [4] was “inactive”, the Potency [5] was “inactive” and the Potency [6] was “inactive”. For the same molecule, the Potency [19] was “inactive”, the Potency [7] was “inactive” and the Potency [8] was “inactive”. For the same molecule, the Potency [9] was “inactive”, the Potency [10] was “inactive” and the Potency [11] was “inactive”. The Potency [12] was “inactive”, the Potency [13] was “inactive” and the Potency [14] was “inactive”. The Potency [15] was “inactive” and the Potency [16] was “inactive”.
For `Cc1ccn(-c2cc(Cl)ccc2[C@@H](Oc2cc(-c3ccc(C[C@H](N)C(=O)O)cc3)nc(N)n2)C(F)(F)F)n1`, the Potency [1] was “inactive”, the Potency [18] was 22.4 µM (active) and the outcome [2] was “inactive”. The Potency [5] was “inactive”, the Potency [19] was “inactive” and the Potency [8] was “inactive”. The Potency [9] was “inactive”, the Potency [10] was “inactive” and the Potency [11] was “inactive”. For the same molecule, the Potency [12] was “inactive”, the Potency [13] was “inactive” and the Potency [14] was “inactive”. For the same molecule, the Potency [15] was “inactive” and the Potency [16] was “inactive”.
With `Fc1ccccc1CNCc1ccc(-c2ccnc3[nH]ccc23)cc1` the Potency [17] was 11.6 µM (active), the Potency [1] was “inactive” and the Potency [18] was “inactive”. The outcome [2] was “inactive”, the Potency [3] was 16.3 µM (active) and the Potency [4] was 11.5 µM (active). For the same molecule, the Potency [5] was 25.5 µM (active), the Potency [6] was 16.1 µM (active) and the Potency [19] was “inactive”. The Potency [7] was “inactive”, the Potency [8] was “inactive” and the Potency [9] was “inactive”. For the same molecule, the Potency [10] was “inactive”, the Potency [11] was “inactive” and the Potency [12] was “inactive”. For the same molecule, the Potency [13] was “inactive”, the Potency [14] was “inactive” and the Potency [15] was “inactive”. For the same molecule, the Potency [16] was “inactive”.
With `C[C@@H](CN1CCC(n2c(=O)[nH]c3cc(Cl)ccc32)CC1)NC(=O)c1ccc2ccccc2c1` the Potency [17] was 18.4 µM (active), the Potency [1] was “inactive” and the Potency [18] was “inactive”. The outcome [2] was “inactive”, the Potency [3] was 10.3 µM (active) and the Potency [4] was 16.3 µM (active). For the same molecule, the Potency [5] was “inactive”, the Potency [6] was “inactive” and the Potency [19] was “inactive”. The Potency [7] was “inactive”, the Potency [8] was “inactive” and the Potency [9] was “inactive”. The Potency [10] was “inactive”, the Potency [11] was “inactive” and the Potency [12] was “inactive”. The Potency [13] was “inactive”, the Potency [15] was “inactive” and the Potency [16] was “inactive”.
